# Test results published in publication PMC7862700, “An all-to-all approach to the identification of sequence-specific readers for epigenetic DNA modifications on cytosine”.
# Columns and labels:
# Assay in all cases: DAPPL (digital affinity profiling via proximity ligation, sequencing); 10 mM Tris-HCl pH 7.5, 50 mM NaCl, 1 mM DTT, 4% glycerol, room temperature, 30 min; GST-TFs on glutathione beads, 16-mer random dsDNA library, 0.1% formaldehyde crosslink after washing; high values mean tight binding
# FEV = target: T1, FEV (Homo sapiens, UniProt Q99581 1-238); settings: protein: recombinant; tags: N-terminal GST; dsDNA, one strand shown
# T1 sequence: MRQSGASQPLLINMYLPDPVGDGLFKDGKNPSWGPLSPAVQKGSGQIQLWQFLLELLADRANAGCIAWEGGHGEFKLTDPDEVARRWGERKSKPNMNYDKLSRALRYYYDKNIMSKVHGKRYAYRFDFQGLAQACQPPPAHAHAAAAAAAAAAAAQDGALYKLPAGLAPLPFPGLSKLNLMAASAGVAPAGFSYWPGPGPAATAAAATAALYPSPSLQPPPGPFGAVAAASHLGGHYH
# In short: (§1)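 In yeast, human transcription factors were expressed with a GST fusion, then pulled down on glutathione beads and given DNA barcodes. Pooled with a tag-only sample, they were exposed to 200 nmole of a 16-mer random double-stranded DNA library (Tris/NaCl/DTT/glycerol buffer, room temperature, 30 min), washed, crosslinked with 0.1% formaldehyde, proximity-ligated using BsaI/T4 ligase for 1 h at 37 °C, PCR-amplified and read on an Illumina NextSeq500. Each hexamer's frequency of reads for a factor, divided by the matching frequency for the tag-only sample, gives the binding signal.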
# ETV5 = ETV5 (Homo sapiens, UniProt P41161 1-510); settings: protein: recombinant; tags: N-terminal GST; dsDNA, one strand shown
# In short: as §1
# HSF1 = HSF1 (Homo sapiens, UniProt Q00613 1-529); settings: protein: recombinant; tags: N-terminal GST; chain copies: 3; dsDNA, one strand shown
# In short: as §1
# ELF4 = ELF4 (Homo sapiens, UniProt Q99607 1-663); settings: protein: recombinant; tags: N-terminal GST; dsDNA, one strand shown
# In short: as §1
# ELK4 = target: T2, ELK4 (Homo sapiens, UniProt P28324-2 1-405); settings: protein: recombinant; tags: N-terminal GST; dsDNA, one strand shown
# T2 sequence: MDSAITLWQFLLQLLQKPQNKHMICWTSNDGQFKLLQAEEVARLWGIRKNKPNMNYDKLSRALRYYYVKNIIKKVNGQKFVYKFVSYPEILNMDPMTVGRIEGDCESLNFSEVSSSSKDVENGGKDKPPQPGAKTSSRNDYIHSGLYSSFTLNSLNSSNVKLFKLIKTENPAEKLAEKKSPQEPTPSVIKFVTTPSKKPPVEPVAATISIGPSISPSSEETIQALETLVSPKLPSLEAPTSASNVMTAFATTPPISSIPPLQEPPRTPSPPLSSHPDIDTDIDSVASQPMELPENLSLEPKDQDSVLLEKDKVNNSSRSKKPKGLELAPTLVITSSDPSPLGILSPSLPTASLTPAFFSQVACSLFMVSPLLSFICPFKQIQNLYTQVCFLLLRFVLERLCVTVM
# In short: as §1
# ETV2 = target: T3, ETV2 (Homo sapiens, UniProt O00321 1-342); settings: protein: recombinant; tags: N-terminal GST; dsDNA, one strand shown
# T3 sequence: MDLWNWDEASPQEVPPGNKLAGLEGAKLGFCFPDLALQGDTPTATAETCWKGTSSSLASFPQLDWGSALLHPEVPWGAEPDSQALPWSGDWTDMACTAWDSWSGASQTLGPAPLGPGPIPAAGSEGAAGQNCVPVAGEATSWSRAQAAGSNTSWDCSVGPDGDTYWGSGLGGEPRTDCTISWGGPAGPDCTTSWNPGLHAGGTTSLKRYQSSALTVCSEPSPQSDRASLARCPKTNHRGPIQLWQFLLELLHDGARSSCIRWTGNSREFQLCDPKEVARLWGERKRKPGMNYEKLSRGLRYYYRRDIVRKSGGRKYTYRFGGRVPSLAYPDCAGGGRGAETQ
# In short: as §1
# ELF3 = target: T4, ELF3 (Homo sapiens, UniProt P78545 1-371); settings: protein: recombinant; tags: N-terminal GST; dsDNA, one strand shown
# T4 sequence: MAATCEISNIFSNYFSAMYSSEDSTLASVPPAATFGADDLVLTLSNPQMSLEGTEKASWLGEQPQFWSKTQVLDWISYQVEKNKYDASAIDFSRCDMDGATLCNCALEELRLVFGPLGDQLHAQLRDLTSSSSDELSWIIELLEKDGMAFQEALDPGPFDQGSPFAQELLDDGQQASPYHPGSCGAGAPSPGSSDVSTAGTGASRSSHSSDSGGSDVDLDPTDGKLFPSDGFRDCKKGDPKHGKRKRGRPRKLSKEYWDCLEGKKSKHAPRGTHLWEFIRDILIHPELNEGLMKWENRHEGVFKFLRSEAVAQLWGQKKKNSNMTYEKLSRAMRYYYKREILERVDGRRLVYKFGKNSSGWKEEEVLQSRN
# In short: as §1
# CRX = CRX (Homo sapiens, UniProt O43186 1-299); settings: protein: recombinant; tags: N-terminal GST; dsDNA, one strand shown
# In short: as §1
# ETV1 = ETV1 (Homo sapiens, UniProt P50549 1-477); settings: protein: recombinant; tags: N-terminal GST; dsDNA, one strand shown
# In short: as §1
# ERF = target: T5, ERF (Homo sapiens, UniProt P50548 1-548); settings: protein: recombinant; tags: N-terminal GST; dsDNA, one strand shown
# T5 sequence: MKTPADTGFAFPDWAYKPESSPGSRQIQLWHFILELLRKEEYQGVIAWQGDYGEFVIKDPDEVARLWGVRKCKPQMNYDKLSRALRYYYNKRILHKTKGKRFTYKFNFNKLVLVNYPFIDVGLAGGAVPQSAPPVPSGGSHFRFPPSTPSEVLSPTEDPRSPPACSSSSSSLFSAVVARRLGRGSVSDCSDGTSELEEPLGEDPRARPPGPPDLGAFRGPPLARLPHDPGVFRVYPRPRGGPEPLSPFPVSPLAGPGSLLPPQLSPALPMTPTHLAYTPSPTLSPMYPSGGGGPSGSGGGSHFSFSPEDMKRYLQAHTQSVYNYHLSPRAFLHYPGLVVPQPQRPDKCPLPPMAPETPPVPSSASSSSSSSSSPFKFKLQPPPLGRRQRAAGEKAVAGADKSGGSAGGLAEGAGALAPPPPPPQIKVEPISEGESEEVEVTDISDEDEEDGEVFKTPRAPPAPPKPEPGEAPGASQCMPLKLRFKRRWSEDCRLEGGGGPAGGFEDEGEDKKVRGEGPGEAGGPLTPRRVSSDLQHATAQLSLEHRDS
# In short: as §1
# ETV3L = target: T6, ETV3L (Homo sapiens, UniProt Q6ZN32 1-361); settings: protein: recombinant; tags: N-terminal GST; dsDNA, one strand shown
# T6 sequence: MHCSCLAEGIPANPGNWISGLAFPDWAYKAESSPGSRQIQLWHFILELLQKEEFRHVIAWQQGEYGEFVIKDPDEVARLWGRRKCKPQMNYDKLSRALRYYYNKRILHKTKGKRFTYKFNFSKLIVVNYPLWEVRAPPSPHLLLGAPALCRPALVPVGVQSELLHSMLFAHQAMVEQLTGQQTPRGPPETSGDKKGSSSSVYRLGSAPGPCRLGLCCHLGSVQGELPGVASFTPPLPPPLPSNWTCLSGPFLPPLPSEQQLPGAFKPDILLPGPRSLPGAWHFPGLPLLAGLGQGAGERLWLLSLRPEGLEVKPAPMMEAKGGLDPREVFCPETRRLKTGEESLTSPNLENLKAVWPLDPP
# In short: as §1
# ETS2 = target: T7, ETS2 (Homo sapiens, UniProt P15036 1-469); settings: protein: recombinant; tags: N-terminal GST; dsDNA, one strand shown
# T7 sequence: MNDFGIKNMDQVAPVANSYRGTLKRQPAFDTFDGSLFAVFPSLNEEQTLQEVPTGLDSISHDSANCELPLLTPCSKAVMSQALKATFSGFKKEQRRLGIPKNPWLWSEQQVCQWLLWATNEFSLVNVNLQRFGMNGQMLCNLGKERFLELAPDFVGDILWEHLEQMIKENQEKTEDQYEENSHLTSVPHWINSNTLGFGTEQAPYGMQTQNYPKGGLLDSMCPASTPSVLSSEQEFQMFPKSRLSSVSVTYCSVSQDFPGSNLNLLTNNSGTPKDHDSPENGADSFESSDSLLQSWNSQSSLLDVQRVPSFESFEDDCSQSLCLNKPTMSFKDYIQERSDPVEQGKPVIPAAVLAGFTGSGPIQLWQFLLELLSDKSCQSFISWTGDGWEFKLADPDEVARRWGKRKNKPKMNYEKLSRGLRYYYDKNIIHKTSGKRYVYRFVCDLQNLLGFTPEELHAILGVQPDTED
# In short: as §1
# SPDEF = target: T8, SPDEF (Homo sapiens, UniProt O95238 1-335); settings: protein: recombinant; tags: N-terminal GST; dsDNA, one strand shown
# T8 sequence: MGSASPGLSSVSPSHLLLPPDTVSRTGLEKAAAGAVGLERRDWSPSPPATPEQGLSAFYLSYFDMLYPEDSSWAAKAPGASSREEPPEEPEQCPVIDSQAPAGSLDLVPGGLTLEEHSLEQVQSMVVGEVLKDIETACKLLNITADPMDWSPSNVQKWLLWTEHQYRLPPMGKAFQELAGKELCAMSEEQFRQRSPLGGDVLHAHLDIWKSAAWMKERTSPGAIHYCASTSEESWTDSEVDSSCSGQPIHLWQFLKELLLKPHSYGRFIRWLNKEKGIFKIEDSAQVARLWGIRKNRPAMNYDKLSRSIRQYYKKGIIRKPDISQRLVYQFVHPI
# In short: as §1
# ETV7 = target: T9, ETV7 (Homo sapiens, UniProt Q9Y603 1-341); settings: protein: recombinant; tags: N-terminal GST; dsDNA, one strand shown
# T9 sequence: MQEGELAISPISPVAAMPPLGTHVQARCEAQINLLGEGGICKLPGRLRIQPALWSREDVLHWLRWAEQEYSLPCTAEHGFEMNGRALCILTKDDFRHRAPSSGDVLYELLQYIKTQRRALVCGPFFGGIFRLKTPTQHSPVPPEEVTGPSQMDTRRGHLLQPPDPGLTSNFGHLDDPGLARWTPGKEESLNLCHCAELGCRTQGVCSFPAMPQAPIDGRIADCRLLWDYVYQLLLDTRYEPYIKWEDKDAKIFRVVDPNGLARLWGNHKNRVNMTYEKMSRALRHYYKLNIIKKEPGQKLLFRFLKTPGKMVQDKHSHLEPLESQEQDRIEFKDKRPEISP
# In short: as §1
# ELF5 = target: T10, ELF5 (Homo sapiens, UniProt Q9UKW6-2 1-255); settings: protein: recombinant; tags: N-terminal GST; dsDNA, one strand shown
# T10 sequence: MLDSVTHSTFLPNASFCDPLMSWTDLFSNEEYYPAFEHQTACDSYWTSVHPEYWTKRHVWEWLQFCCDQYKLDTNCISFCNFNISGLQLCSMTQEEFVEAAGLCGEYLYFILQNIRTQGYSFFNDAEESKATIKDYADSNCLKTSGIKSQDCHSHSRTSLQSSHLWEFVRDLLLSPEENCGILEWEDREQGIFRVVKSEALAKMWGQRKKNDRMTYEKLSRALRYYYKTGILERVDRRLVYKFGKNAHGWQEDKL
# In short: as §1
# ETV3 = target: T11, ETV3 (Homo sapiens, UniProt P41162-2 1-143); settings: protein: recombinant; tags: N-terminal GST; dsDNA, one strand shown
# T11 sequence: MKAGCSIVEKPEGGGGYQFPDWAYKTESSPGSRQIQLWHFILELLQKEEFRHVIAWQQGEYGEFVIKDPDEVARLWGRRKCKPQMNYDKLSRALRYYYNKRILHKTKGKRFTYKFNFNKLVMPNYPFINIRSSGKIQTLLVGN
# In short: as §1
# ETV6 = ETV6 (Homo sapiens, UniProt P41212 1-452); settings: protein: recombinant; tags: N-terminal GST; dsDNA, one strand shown
# In short: as §1
# Chain of ETV6 (P41212 whole entry): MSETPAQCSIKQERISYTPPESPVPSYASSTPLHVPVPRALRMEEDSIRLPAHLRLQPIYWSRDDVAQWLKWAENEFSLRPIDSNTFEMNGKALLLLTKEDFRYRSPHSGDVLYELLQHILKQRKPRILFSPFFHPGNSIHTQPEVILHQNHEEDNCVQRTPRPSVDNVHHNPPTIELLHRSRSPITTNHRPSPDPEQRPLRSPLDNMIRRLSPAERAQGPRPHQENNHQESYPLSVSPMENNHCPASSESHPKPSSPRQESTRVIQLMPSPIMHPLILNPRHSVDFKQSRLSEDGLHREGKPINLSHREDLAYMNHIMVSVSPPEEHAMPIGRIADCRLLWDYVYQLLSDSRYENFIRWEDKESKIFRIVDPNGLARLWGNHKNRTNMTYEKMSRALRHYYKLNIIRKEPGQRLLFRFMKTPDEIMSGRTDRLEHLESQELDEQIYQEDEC
# Chain of ETV5 (P41161 whole entry): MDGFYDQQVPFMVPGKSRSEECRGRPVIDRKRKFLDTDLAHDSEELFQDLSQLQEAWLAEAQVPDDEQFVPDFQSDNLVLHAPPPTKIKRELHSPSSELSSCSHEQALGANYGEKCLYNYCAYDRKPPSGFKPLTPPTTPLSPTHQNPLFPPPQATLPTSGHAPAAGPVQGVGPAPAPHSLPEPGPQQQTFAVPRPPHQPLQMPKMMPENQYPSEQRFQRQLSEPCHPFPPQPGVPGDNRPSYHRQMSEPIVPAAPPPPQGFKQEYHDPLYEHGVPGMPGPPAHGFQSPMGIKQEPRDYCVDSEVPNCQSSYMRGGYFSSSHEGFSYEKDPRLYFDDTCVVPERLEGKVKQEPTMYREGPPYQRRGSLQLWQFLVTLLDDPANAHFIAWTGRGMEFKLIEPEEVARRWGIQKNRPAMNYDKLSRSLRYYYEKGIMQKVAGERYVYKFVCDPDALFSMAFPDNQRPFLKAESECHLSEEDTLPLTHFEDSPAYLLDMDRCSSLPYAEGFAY
# Chain of CRX (O43186 whole entry): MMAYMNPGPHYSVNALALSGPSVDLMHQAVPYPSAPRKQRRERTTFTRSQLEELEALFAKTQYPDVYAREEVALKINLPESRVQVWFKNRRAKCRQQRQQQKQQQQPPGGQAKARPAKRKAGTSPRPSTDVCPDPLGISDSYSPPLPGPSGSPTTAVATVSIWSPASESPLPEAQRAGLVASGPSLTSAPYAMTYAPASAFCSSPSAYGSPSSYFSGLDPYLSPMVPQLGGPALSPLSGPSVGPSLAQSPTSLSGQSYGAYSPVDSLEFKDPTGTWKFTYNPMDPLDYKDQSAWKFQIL
# Chain of ELF4 (Q99607 whole entry): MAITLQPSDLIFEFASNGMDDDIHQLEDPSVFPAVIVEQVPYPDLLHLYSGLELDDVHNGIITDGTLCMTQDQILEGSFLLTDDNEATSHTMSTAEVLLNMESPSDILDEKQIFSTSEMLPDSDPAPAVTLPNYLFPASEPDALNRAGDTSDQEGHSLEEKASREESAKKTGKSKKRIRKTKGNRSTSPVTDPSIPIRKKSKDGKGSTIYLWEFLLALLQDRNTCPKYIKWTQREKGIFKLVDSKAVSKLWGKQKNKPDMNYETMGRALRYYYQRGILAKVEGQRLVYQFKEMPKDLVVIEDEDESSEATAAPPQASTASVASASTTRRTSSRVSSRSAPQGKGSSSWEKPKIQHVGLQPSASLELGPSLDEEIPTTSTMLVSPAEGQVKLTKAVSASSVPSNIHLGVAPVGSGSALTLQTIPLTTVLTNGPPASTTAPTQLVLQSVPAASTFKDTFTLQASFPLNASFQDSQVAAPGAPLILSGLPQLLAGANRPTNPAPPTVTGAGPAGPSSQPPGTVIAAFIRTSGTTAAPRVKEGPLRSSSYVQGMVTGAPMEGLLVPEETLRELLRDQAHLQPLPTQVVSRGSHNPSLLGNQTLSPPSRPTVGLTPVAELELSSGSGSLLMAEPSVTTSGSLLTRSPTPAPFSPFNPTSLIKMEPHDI
# Chain of ETV1 (P50549 whole entry): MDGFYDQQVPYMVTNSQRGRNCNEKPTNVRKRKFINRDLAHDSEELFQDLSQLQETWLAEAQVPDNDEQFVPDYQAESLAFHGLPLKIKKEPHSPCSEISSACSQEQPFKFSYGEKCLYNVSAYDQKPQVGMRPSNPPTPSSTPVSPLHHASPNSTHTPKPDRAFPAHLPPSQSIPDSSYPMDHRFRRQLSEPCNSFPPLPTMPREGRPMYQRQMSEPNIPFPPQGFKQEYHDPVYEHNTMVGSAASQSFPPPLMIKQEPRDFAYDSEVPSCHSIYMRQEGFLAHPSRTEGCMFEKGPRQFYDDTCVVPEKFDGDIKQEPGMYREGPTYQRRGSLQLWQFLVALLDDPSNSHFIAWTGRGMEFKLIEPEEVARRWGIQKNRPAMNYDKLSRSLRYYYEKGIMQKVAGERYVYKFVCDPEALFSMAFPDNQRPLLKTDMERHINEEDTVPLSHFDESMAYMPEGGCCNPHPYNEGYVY
# Chain of HSF1 (Q00613 whole entry): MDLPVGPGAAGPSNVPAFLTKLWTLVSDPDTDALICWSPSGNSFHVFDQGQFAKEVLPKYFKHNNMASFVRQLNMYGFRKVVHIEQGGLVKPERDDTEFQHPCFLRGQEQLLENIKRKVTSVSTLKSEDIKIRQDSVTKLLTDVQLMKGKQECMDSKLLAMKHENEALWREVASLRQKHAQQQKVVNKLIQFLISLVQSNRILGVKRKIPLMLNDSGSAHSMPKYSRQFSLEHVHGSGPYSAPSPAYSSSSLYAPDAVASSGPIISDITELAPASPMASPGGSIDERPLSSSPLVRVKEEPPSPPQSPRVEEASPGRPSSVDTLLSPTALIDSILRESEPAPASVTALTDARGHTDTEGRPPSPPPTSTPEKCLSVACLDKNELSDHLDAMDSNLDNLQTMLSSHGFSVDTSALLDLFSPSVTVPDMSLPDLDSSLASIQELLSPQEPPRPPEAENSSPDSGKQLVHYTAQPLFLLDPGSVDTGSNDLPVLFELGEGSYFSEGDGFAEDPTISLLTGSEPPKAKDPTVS
Sequence,binding signal (FEV),binding signal (ETV5),binding signal (HSF1),binding signal (ELF4),binding signal (ELK4),binding signal (ETV2),binding signal (ELF3),binding signal (CRX),binding signal (ETV1),binding signal (ERF),binding signal (ETV3L),binding signal (ETS2),binding signal (SPDEF),binding signal (ETV7),binding signal (ELF5),binding signal (ETV3),binding signal (ETV6)
AAAAGA,"1.07 fold enrichment (6-mer frequency, TF over GST control)","1.12 fold enrichment (6-mer frequency, TF over GST control)","1.43 fold enrichment (6-mer frequency, TF over GST control)","1.2 fold enrichment (6-mer frequency, TF over GST control)","1.2 fold enrichment (6-mer frequency, TF over GST control)","1.1 fold enrichment (6-mer frequency, TF over GST control)","1.17 fold enrichment (6-mer frequency, TF over GST control)","1.28 fold enrichment (6-mer frequency, TF over GST control)","1.14 fold enrichment (6-mer frequency, TF over GST control)","1.24 fold enrichment (6-mer frequency, TF over GST control)","1.1 fold enrichment (6-mer frequency, TF over GST control)","1.22 fold enrichment (6-mer frequency, TF over GST control)","1.1 fold enrichment (6-mer frequency, TF over GST control)","1.1 fold enrichment (6-mer frequency, TF over GST control)","1.13 fold enrichment (6-mer frequency, TF over GST control)","1.07 fold enrichment (6-mer frequency, TF over GST control)","1.21 fold enrichment (6-mer frequency, TF over GST control)"
TGCAAA,"1.12 fold enrichment (6-mer frequency, TF over GST control)","1.09 fold enrichment (6-mer frequency, TF over GST control)","1.06 fold enrichment (6-mer frequency, TF over GST control)","1.13 fold enrichment (6-mer frequency, TF over GST control)","1.14 fold enrichment (6-mer frequency, TF over GST control)","1.08 fold enrichment (6-mer frequency, TF over GST control)","1.2 fold enrichment (6-mer frequency, TF over GST control)","1.01 fold enrichment (6-mer frequency, TF over GST control)","1.14 fold enrichment (6-mer frequency, TF over GST control)","1.13 fold enrichment (6-mer frequency, TF over GST control)","1.15 fold enrichment (6-mer frequency, TF over GST control)","1.05 fold enrichment (6-mer frequency, TF over GST control)","1.1 fold enrichment (6-mer frequency, TF over GST control)","1.09 fold enrichment (6-mer frequency, TF over GST control)","1.05 fold enrichment (6-mer frequency, TF over GST control)","1.06 fold enrichment (6-mer frequency, TF over GST control)","1.06 fold enrichment (6-mer frequency, TF over GST control)"
